Test system: Vero E6 infected with SARS-CoV-2
Experiment: inhibition of SARS-CoV-2 cytopathic effect; higher = more antiviral protection, active = above 15
Settings: 48 h

Measured: inhibition of SARS-CoV-2 cytopathic effect

Nc1cccc(CNC(=O)c2ccc(Oc3ccc(OCc4cccc(F)c4)cc3)nc2)c1
inactive: 1 nM -2.39% | 8.33 nM -0.37% | 100 nM 0.75% | 833.33 nM 0.65% | 10000 nM -2.15%

CC1=C(C(=O)Nc2cc3cn[nH]c3cc2F)C(c2ccc(C(F)(F)F)cc2)CC(=O)N1 (stereo not given)
inactive: 1 nM 1.8% | 8.33 nM -1.07% | 100 nM 1.5% | 833.33 nM -0.29% | 10000 nM -5.1%

N#Cc1ccncn1 [4-pyrimidinecarbonitrile]
inactive: 1 nM 3.43% | 8.33 nM 1.7% | 100 nM 4.16% | 833.33 nM 0.49% | 10000 nM -3.8%

CN(C)CCOC(=O)C(c1ccccc1)C1(O)CCCC1 (stereo not given) [cyclopentolate]
inactive: 1 nM -1.73% | 8.33 nM 1.59% | 100 nM -2.5% | 833.33 nM -0.18% | 10000 nM -1.17%

O=C(Nc1ccc(OC(F)(F)F)cc1)c1sccc1NCc1ccnc2ccccc12
inactive: 1 nM -2.32% | 8.33 nM 3.56% | 100 nM 4.81% | 833.33 nM 4.77% | 10000 nM 5.44%

CN1C2CCCC1CC(NC(=O)c1nn(C)c3ccccc13)C2 (stereo not given) [granisetron]
inactive: 1 nM 3.53% | 8.33 nM 4.21% | 100 nM -1.14% | 833.33 nM -2.63% | 10000 nM -4.21%

Cc1nc(-c2cn3c(n2)-c2ccc(-c4cnn(C(C)(C)C(N)=O)c4)cc2OCC3)n(C(C)C)n1 [taselisib]
inactive: 1 nM 3.71% | 8.33 nM 1.62% | 100 nM -1.05% | 833.33 nM -1.92% | 10000 nM -8.91%

CCC[C@@H]1C[C@@H](C(=O)N[C@@H]([C@H]2O[C@H](SC)[C@H](O)[C@@H](O)[C@H]2O)[C@@H](C)O)N(C)C1 [lincomycin]
inactive: 1 nM 1.22% | 8.33 nM 2.66% | 100 nM -0.29% | 833.33 nM -1.24% | 10000 nM -1.36%

COc1ccc(Cl)c(Nc2nc3ccccc3nc2NS(=O)(=O)c2cccc(NC(=O)C(C)(C)N)c2)c1 [pilaralisib]
inactive: 1 nM 0.3% | 8.33 nM 0.48% | 100 nM 1.1% | 833.33 nM 0.71% | 10000 nM -1.82%

NCCCCCNCC12CC3CC(CC(C3)C1)C2
inactive: 1 nM 2.39% | 8.33 nM 1.74% | 100 nM 0.57% | 833.33 nM 2.97% | 10000 nM -1.44%

Cc1c(F)cc(C(=O)NC2CC2)cc1-c1c(F)cn2c(C(C)(C)C)nnc2c1F
inactive: 1 nM -1.55% | 8.33 nM -0.6% | 100 nM -3.43% | 833.33 nM 0.89% | 10000 nM -0.19%

C=CCN1C[C@H](C(=O)N(CCCN(C)C)C(=O)NCC)C[C@@H]2c3cccc4[nH]cc(c34)C[C@H]21 [cabergoline]
inactive: 1 nM -19% | 8.33 nM -12.2% | 100 nM -10% | 833.33 nM -8.73% | 10000 nM -14.1%

C[C@@H]1CCCN1CCc1cc2cc(-c3ccc(C#N)cc3)ccc2o1
inactive: 1 nM -2.35% | 8.33 nM -2.18% | 100 nM 1.55% | 833.33 nM -0.35% | 10000 nM 4.34%

COc1ccc(-c2ccc3c(N4CCOC[C@@H]4C)nc(N4CCOC[C@@H]4C)nc3n2)cc1CO
inactive: 1 nM -1.08% | 8.33 nM -2.46% | 100 nM -3.62% | 833.33 nM -4.35% | 10000 nM -6.56%

CCc1cn([C@H]2C[C@H](O)[C@@H](CO)O2)c(=O)[nH]c1=O [edoxudine]
inactive: 1 nM 2.72% | 8.33 nM 2.12% | 100 nM 0.77% | 833.33 nM 1.82% | 10000 nM -0.51%

CS(=O)(=O)c1ccc(Oc2cc(F)cc(C#N)c2)c2c1[C@H](O)C(F)(F)C2
inactive: 1 nM 0.26% | 8.33 nM 2.61% | 100 nM 0.38% | 833.33 nM -1.3% | 10000 nM 0.01%

Cc1c(C)c2c(c(C)c1O)CCC(C)(C)O2
inactive: 1 nM 0.77% | 8.33 nM -0.34% | 100 nM 2.33% | 833.33 nM 4.37% | 10000 nM -5.56%

CN1[C@@H]2CC[C@H]1C[C@@H](OC1c3ccccc3CCc3ccccc31)C2 [deptropine]
inactive: 1 nM 0.19% | 8.33 nM 0.38% | 100 nM 1.32% | 833.33 nM -0.87% | 10000 nM 12.7%

CCC(=O)OCC(=O)[C@@]1(OC(=O)CC)[C@H](C)C[C@H]2[C@H]3[C@H]([C@@H](O)C[C@@]21C)[C@@]1(C)C=CC(=O)C=C1C[C@H]3Cl [alclometasone-dipropionate]
inactive: 1 nM 3% | 8.33 nM 0.48% | 100 nM 1.16% | 833.33 nM 1.07% | 10000 nM -2.92%

CC(C)C(=O)OC[C@@]1(N=[N+]=[N-])O[C@@H](n2ccc(N)nc2=O)[C@H](OC(=O)C(C)C)[C@@H]1OC(=O)C(C)C [balapiravir]
inactive: 1 nM 2.39% | 8.33 nM 1.09% | 100 nM 0.61% | 833.33 nM -0.11% | 10000 nM 0.76%

CCCc1nc(C)c2c(=O)nc(-c3cc(S(=O)(=O)N4CCN(CC)CC4)ccc3OCC)[nH]n12 [vardenafil]
inactive: 1 nM -1.45% | 8.33 nM -1.02% | 100 nM 0.46% | 833.33 nM -0.81% | 10000 nM 1.4%

CCCc1nc(C(C)(C)O)c(C(=O)OCc2oc(=O)oc2C)n1Cc1ccc(-c2ccccc2-c2nnn[nH]2)cc1 [olmesartan-medoxomil]
inactive: 1 nM -1.27% | 8.33 nM 0.1% | 100 nM -1.32% | 833.33 nM 1.87% | 10000 nM 0.55%

CNC(=O)c1nn(C)c2c1C(C)(C)Cc1cnc(Nc3ccc(N4CCN(C)CC4)cc3)nc1-2
inactive: 1 nM 0.32% | 8.33 nM 0.79% | 100 nM 1.17% | 833.33 nM -4.6% | 10000 nM -10.3%

O=C(O)CNC(=O)C1C(=O)N(C2CCCCC2)C(=O)N(C2CCCCC2)C1=O [daprodustat]
inactive: 1 nM -0.26% | 8.33 nM 1.23% | 100 nM 2.21% | 833.33 nM 2.38% | 10000 nM -0.29%

CNC[C@H](O)c1ccc(O)c(O)c1 [epinephrine]
inactive: 1 nM 3.04% | 8.33 nM 3.04% | 100 nM -1.01% | 833.33 nM 0.24% | 10000 nM -0.94%

CCCCc1ncc(/C=C(\Cc2cccs2)C(=O)O)n1Cc1ccc(C(=O)O)cc1 [eprosartan]
inactive: 1 nM -1.35% | 8.33 nM -0.99% | 100 nM -0.35% | 833.33 nM -0.6% | 10000 nM 2.22%

NS(=O)(=O)c1cc2c(cc1Cl)NCNS2(=O)=O [hydrochlorothiazide]
inactive: 1 nM 3.33% | 8.33 nM 0.33% | 100 nM 0.49% | 833.33 nM 0.84% | 10000 nM -1.16%

Cc1cc(Nc2ncnc3ccc(NC4=NC(C)(C)CO4)cc23)ccc1Oc1ccn2ncnc2c1 [tucatinib]
inactive: 1 nM -2.37% | 8.33 nM 0.54% | 100 nM -5.16% | 833.33 nM -3.64% | 10000 nM -12.7%

CC1(C)CCC[C@]2(C)[C@H]3CC(=O)O[C@]3(C)CC[C@@H]12 [Sclareolide (Norambreinolide)]
inactive: 1 nM -2.36% | 8.33 nM 3.53% | 100 nM 6.06% | 833.33 nM 2.01% | 10000 nM 1.5%

CC(=O)N[C@H](Cc1ccc2ccccc2c1)C(=O)N[C@H](Cc1ccc(Cl)cc1)C(=O)N[C@H](Cc1cccnc1)C(=O)N[C@@H](CO)C(=O)N[C@@H](Cc1ccc(NC(=O)[C@@H]2CC(=O)NC(=O)N2)cc1)C(=O)N[C@H](Cc1ccc(NC(N)=O)cc1)C(=O)N[C@@H](CC(C)C)C(=O)N[C@@H](CCCCNC(C)C)C(=O)N1CCC[C@H]1C(=O)N[C@H](C)C(N)=O [degarelix]
inactive: 1 nM -0.25% | 8.33 nM 1.93% | 100 nM 3.06% | 833.33 nM 1.45% | 10000 nM 2.25%

S=C(NC1CCCCC1)N1CCC(c2cnc[nH]2)CC1 [thioperamide]
inactive: 1 nM 1.24% | 8.33 nM 1.61% | 100 nM -0.03% | 833.33 nM 0.28% | 10000 nM -2.39%

CN(C)CCOc1cc(-c2cn[nH]c2)ccc1NC(=O)C1COc2ccccc2O1 (stereo not given)
inactive: 1 nM -1.4% | 8.33 nM 1.35% | 100 nM 0.53% | 833.33 nM -5.69% | 10000 nM -6.4%

COc1cccc(-c2ccc(NC(=O)C3=C(C(=O)O)CCC3)c(F)c2)c1
inactive: 1 nM 2.25% | 8.33 nM 3.22% | 100 nM 2.16% | 833.33 nM 5.63% | 10000 nM 4.97%

CCOc1ccc(C[C@H]2NC(=O)CCSSC[C@@H](C(=O)N3CCC[C@H]3C(=O)N[C@@H](CCCN)C(=O)NCC(N)=O)NC(=O)[C@H](CC(N)=O)NC(=O)[C@H]([C@@H](C)O)NC(=O)[C@H]([C@@H](C)CC)NC2=O)cc1 [atosiban]
inactive: 1 nM 1.81% | 8.33 nM -1.47% | 100 nM -2.35% | 833.33 nM -0.16% | 10000 nM 0.37%

CC(=O)NCCc1c[nH]c2ccccc12 [N-acetyltryptamine]
inactive: 1 nM 0.9% | 8.33 nM 2.35% | 100 nM 2.28% | 833.33 nM -0.38% | 10000 nM 2.53%

CN1CC[C@@H]2CN3CCc4cccc(c43)[C@@H]2C1
inactive: 1 nM -3.24% | 8.33 nM -0.59% | 100 nM 1.77% | 833.33 nM -0.07% | 10000 nM 1.24%

CCN(C(C)=O)c1cccc(-c2ccnc3c(C#N)cnn23)c1
inactive: 1 nM -0.78% | 8.33 nM -1.57% | 100 nM -2.79% | 833.33 nM -0.59% | 10000 nM -0.53%
